Test results published in PubChem BioAssay (Tox21).
Records with an inconclusive call do not appear. Values without a mark were called inactive. Active and inactive are the calls of the source. Calls follow the shape of the dose curve; as a rule, active = well fitted inhibition curve with a large enough effect in the repeat runs; inconclusive = weak or mixed curves; inactive = no such curve, though single readings can be large or run the other way.

Molecular target: Cytochrome P450 1A2 (Homo sapiens) (UniProt P05177)
Sequence (P05177 whole entry, looked up): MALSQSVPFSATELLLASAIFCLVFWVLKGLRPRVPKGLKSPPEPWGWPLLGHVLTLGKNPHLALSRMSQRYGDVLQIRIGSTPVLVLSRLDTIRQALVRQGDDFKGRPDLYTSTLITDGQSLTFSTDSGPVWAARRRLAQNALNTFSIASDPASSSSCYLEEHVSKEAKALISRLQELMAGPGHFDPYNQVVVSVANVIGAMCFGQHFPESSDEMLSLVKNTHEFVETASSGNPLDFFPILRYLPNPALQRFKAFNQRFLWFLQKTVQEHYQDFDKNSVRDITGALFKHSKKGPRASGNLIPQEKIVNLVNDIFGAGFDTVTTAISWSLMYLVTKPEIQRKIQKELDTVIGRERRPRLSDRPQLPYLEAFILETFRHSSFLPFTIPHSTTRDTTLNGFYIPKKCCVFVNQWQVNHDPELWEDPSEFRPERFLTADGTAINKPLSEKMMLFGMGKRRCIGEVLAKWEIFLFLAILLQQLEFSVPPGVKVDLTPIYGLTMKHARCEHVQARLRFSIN
Experiment: Cytochrome P450 Family 1 Subfamily A Member 2 (CYP1A2) small molecule antagonists: luciferase reporter qHTS assay (AID 1671199); also: nearly all actives have a fitted effect of over 50% in size
Details: P450-Glo CYP1A2 enzyme, luciferin luminescence, 1 h; series mostly up to 115 µM; activity change, negative = inhibition: at the top concentration
How it was run: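 Luminescence from luciferin formed by CYP1A2 from a proluciferin substrate, read 20 min after detection reagent. Compound was pre-incubated 10 min with enzyme-substrate, and reaction started with NADPH regeneration solution for 1 h at room temperature; furafylline control.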
% is scaled to controls: 0 for no effect and ±100 for the full control effect; potency is read from the fitted curve at half-maximal effect.

Row | SMILES | Potency | activity change, negative = inhibition
1 | N#CC(Cl)Cl | 61.6 µM (active) | –
2 | CC(C)(C)C(O)/C(=C\c1ccc(Cl)cc1Cl)n1cncn1 (stereo not given) | 38.4 µM (active) | –
3 | Cc1ccc(OP(=O)(Oc2ccccc2)Oc2ccccc2)cc1 | 11.4 µM (active) | –
4 | O=C(CCCN1CCC2(CC1)C(=O)NCN2c1ccccc1)c1ccc(F)cc1 | – | -4.41% [at 53 µM]
5 | COc1cccc(C(=O)CCN[C@@H](C)[C@H](O)c2ccccc2)c1 | 24.5 µM (active) | –
6 | O=C1NCN(c2ccccc2)C12CCN(CC1COc3ccccc3O1)CC2 (stereo not given) | – | -24.7% [at 53 µM]
7 | O=c1ssc(Cl)c1Cl | 35.6 µM (active) | –
8 | COc1cc(N)c(Cl)cc1C(=O)NC1CN2CCC1CC2 (stereo not given) | – | -8.78% [at 53 µM]
9 | CCOP(=S)(OCC)SCS(=O)(=O)C(C)(C)C | 44.8 µM (active) | –
10 | CCOc1cc(C(C)(C)C)ccc1C1COC(c2c(F)cccc2F)=N1 (stereo not given) | 24.2 µM (active) | –
11 | CCN(CC)c1c([N+](=O)[O-])cc(C(F)(F)F)c(N)c1[N+](=O)[O-] | 0.356 µM (active) | –
12 | O=C(Cl)c1ccc(Cl)cc1 | – | -8.84%
13 | CC(C)N1C(=O)N(c2ccccc2)CSC1=NC(C)(C)C | 31.7 µM (active) | –
14 | COC12CC[C@@]3(C[C@@H]1C(C)(O)C(C)(C)C)[C@H]1Cc4ccc(O)c5c4[C@@]3(CCN1CC1CC1)[C@H]2O5 (stereo not given in full) | – | -23.1%
15 | CN(C)CCc1c[nH]c2ccc(O)cc12 | – | -22%
16 | C=CC(=O)N(C)C | – | 2.07%
17 | O=C1c2ccccc2C(=O)C1C(=O)C(c1ccccc1)c1ccc(Cl)cc1 (stereo not given) | 20 µM (active) | –
18 | O=CC(Br)(Br)Br | 28.2 µM (active) | –
19 | Cc1cc(C(C)(C)c2cc(C)c(O)c(C)c2)cc(C)c1O | 38.6 µM (active) | –
20 | Oc1cc(Cl)c(Cl)c(Cl)c1 | 26.8 µM (active) | –
